Results published in PubChem BioAssay (NCI).
“And” between values parts separate entries of the source, which are not always exact repeats. Identical values can stand only once. This is part of a sample that, as a whole, favours compounds with a hit. Of some 79,000 tested, about 15% had one in any assay. Some structures have more than one record in an assay (separate samples or runs), and their calls can disagree. The source made the active and inactive calls. Rule as the data show it: active = growth inhibition above about 70%; inactive = the rest.

What was measured:
[1] = NCI Yeast Anticancer Drug Screen. Data for the rad52 strain (AID 147);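 also: 0% = growth of vehicle-treated control cultures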; conditions: S. cerevisiae rad52 mutant growth inhibition, stronger effect = higher value
In short: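 Yeast strain carrying a DNA damage repair alteration was exposed to test compounds. Growth inhibition was measured relative to vehicle-treated controls.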

[2] = NCI Yeast Anticancer Drug Screen. Data for the wt1 strain (AID 149);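 also: 0% = growth of vehicle-treated wt1 cultures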; conditions: S. cerevisiae wt1 strain (SPY 50644) growth inhibition, stronger effect = higher value
In short: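 Yeast wt1 strain exposed to compounds; growth inhibition measured relative to vehicle-treated controls.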

[3] = NCI Yeast Anticancer Drug Screen. Data for the rad50EPP+ strain (AID 151);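 also: 0% = growth of vehicle-treated control cultures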; conditions: S. cerevisiae rad50 mutant strain, stronger effect = higher value
In short: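 Yeast strain carrying rad50 alteration (rad50EPP+) exposed to compounds; growth inhibition measured relative to vehicle-treated controls.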

[4] = NCI Yeast Anticancer Drug Screen. Data for the mgt1 strain (AID 153); conditions: S. cerevisiae mgt1 mutant growth inhibition, stronger effect = higher value
In short: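 Yeast mgt1 strain (DNA repair/cell-cycle alteration panel) exposed to compounds; growth inhibition measured relative to vehicle-treated controls.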

[5] = NCI Yeast Anticancer Drug Screen. Data for the rad50 strain (AID 155);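 also: 0% = growth of vehicle-only cultures of the same strain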; conditions: S. cerevisiae rad50 strain growth inhibition, stronger effect = higher value
In short: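 Yeast carrying a defined DNA repair defect were exposed to test compounds, and growth was compared with vehicle-treated controls to give percent inhibition.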

[6] = NCI Yeast Anticancer Drug Screen. Data for the mec2-1 strain (AID 157); conditions: S. cerevisiae mec2-1 strain, stronger effect = higher value
In short: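 mec2-1 yeast strain, carrying an alteration in DNA damage repair or cell cycle control, was exposed to compounds; growth inhibition was measured relative to vehicle-treated controls.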

[7] = NCI Yeast Anticancer Drug Screen. Data for the rad14 strain (AID 159);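 also: 0% = growth of vehicle-treated control cultures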; conditions: S. cerevisiae rad14 strain growth inhibition, stronger effect = higher value
In short: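 Yeast cells carrying a defined DNA-repair defect were exposed to compounds, and growth inhibition was calculated relative to vehicle-treated control cultures.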

[8] = NCI Yeast Anticancer Drug Screen. Data for the sgs1 mgt1 strain (AID 161);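 also: 0% = growth of cultures given vehicle only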; conditions: S. cerevisiae sgs1 mgt1 strain, stronger effect = higher value
In short: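 Compounds are added to genetically altered yeast, and growth is compared with cultures given vehicle alone to give percent inhibition.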

[9] = NCI Yeast Anticancer Drug Screen. Data for the CLN2oe strain (AID 163);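 also: 0% = growth of vehicle-only control cultures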; conditions: S. cerevisiae CLN2oe strain, stronger effect = higher value
In short: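 Yeast cells carrying a defined cell-cycle control alteration were exposed to test compounds. Growth inhibition was scored against vehicle-treated control cultures.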

[10] = NCI Yeast Anticancer Drug Screen. Data for the cln2 rad14 strain (AID 165);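 also: 0% = growth equal to vehicle treated cultures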; conditions: S. cerevisiae cln2 rad14 strain, stronger effect = higher value
In short: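 Yeast carrying cln2 and rad14 alterations (cell cycle control and DNA damage repair) were exposed to compounds. Growth inhibition was measured against vehicle-treated controls.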

[11] = NCI Yeast Anticancer Drug Screen. Data for the bub3 strain (AID 167); conditions: S. cerevisiae bub3 mutant strain, stronger effect = higher value
In short: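 Compounds were applied to a genetically altered yeast strain carrying a cell-cycle control defect. Growth inhibition was scored against vehicle-treated controls.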

[12] = NCI Yeast Anticancer Drug Screen. Data for the wt2 strain (AID 169);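 also: 0% = growth of vehicle-treated yeast cultures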; conditions: S. cerevisiae wt2 strain growth inhibition, stronger effect = higher value
In short: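 Yeast cells were exposed to test compounds, and growth inhibition was measured relative to vehicle-treated controls.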

[13] = NCI Yeast Anticancer Drug Screen. Data for the mlh1 strain (AID 171);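 also: 0% = growth of vehicle-treated control cultures of the same strain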; conditions: S. cerevisiae mlh1 strain growth inhibition, stronger effect = higher value
In short: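 Yeast carrying a defined genetic alteration in DNA damage repair or cell cycle control were exposed to test compounds. Growth inhibition was measured relative to vehicle-treated controls.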

[14] = NCI Yeast Anticancer Drug Screen. Data for the sgs1 strain (AID 173);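 also: 0% = growth of vehicle-only control cultures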; conditions: S. cerevisiae sgs1 mutant, stronger effect = higher value
In short: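 Yeast mutant strains carrying defined defects in DNA damage repair or cell cycle control were exposed to test compounds. Growth inhibition was scored against vehicle-treated controls.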

[15] = NCI Yeast Anticancer Drug Screen. Data for the mlh1 rad18 strain (AID 175); conditions: S. cerevisiae mlh1 rad18 strain growth inhibition, stronger effect = higher value
In short: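 Growth inhibition of the yeast strain was measured after compound exposure and expressed relative to vehicle-treated controls. The strain carries defined defects in DNA damage repair.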

[16] = NCI Yeast Anticancer Drug Screen. Data for the rad18 strain (AID 177); conditions: S. cerevisiae rad18 mutant growth inhibition, stronger effect = higher value
In short: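 Yeast carrying a defined DNA damage repair alteration were exposed to compounds. Growth inhibition was expressed relative to vehicle-treated controls.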

[17] = at 5.0 µM (retest, dose inferred, filed as 0.5)
[18] = at 50.0 µM (retest, dose inferred, filed as 5.0)

Measured: growth inhibition

NNC(=O)CCc1cc2ccccc2c2ccccc12
inactive: [1]; at 1.2 µM -15% | [1]; at 3.7 µM -10% | [1]; at 11.0 µM -5% | [1]; at 33.0 µM 26% | [2]; at 1.2 µM 3% | [2]; at 3.7 µM 2% | [2]; at 11.0 µM 9% | [2]; at 33.0 µM 4% | [3]; at 1.2 µM -8% | [3]; at 3.7 µM -21% | [3]; at 11.0 µM -16% | [3]; at 33.0 µM 28% | [3]; at 100.0 µM 50% | [4]; at 1.2 µM -3% | [4]; at 3.7 µM -8% | [4]; at 11.0 µM -2% | [4]; at 33.0 µM 1% | [5]; at 1.2 µM -13% | [5]; at 3.7 µM -16% | [5]; [17] 19% | [5]; at 11.0 µM -12% | [5]; at 33.0 µM 38% | [6]; at 1.2 µM -2% | [6]; at 3.7 µM -2% | [6]; [17] 12% | [6]; at 11.0 µM -2% | [6]; at 33.0 µM -2% | [7]; at 1.2 µM -2% | [7]; at 3.7 µM -1% | [7]; at 11.0 µM 23% | [7]; at 33.0 µM 31% | [8]; [17] 28% | [9]; at 1.2 µM -9% | [9]; at 3.7 µM -7% | [9]; at 11.0 µM -12% | [9]; at 33.0 µM -2% | [10]; [17] 11% | [11]; at 1.2 µM -7% | [11]; at 3.7 µM -8% | [11]; [17] 50% | [11]; at 11.0 µM -9% | [11]; at 33.0 µM 18% | [12]; at 1.2 µM -8% | [12]; at 3.7 µM 1% | [12]; at 11.0 µM 18% | [12]; at 33.0 µM 53% | [13]; at 1.2 µM -13% | [13]; at 3.7 µM -6% | [13]; at 11.0 µM -3% | [13]; at 33.0 µM 38% | [14]; at 1.2 µM -20% | [14]; at 3.7 µM -8% | [14]; at 11.0 µM 9% | [14]; at 33.0 µM 43% | [15]; [17] 45% | [16]; at 1.2 µM -6% | [16]; at 3.7 µM -5% | [16]; at 11.0 µM 0% | [16]; at 33.0 µM 30%
active: [1]; at 100.0 µM 99% | [2]; at 100.0 µM 99% | [4]; at 100.0 µM 99% | [5]; [18] 99% | [5]; at 50.0 µM 97.9% | [5]; at 100.0 µM 99% | [6]; [18] 99% | [6]; at 50.0 µM 98.8% | [6]; at 100.0 µM 99% | [7]; at 100.0 µM 99% | [8]; [18] 98% | [8]; at 50.0 µM 98.5% | [9]; at 100.0 µM 99% | [10]; [18] 98% | [10]; at 50.0 µM 98% | [11]; [18] 98% | [11]; at 50.0 µM 98.8% | [11]; at 100.0 µM 99% | [12]; at 100.0 µM 100% | [13]; at 100.0 µM 99% | [14]; at 100.0 µM 99% | [15]; [18] 98% | [15]; at 50.0 µM 98.5% | [16]; at 100.0 µM 99%

Cc1cc(O)c(C(C)C)cc1C1(c2cc(C(C)C)c(O)cc2C)OC(=O)c2ccccc21
active: [5]; [18] 98% | [5]; at 50.0 µM 94.1% | [6]; [18] 98% | [6]; at 50.0 µM 91.7% | [8]; [18] 98% | [8]; at 50.0 µM 82% | [10]; [18] 97% | [10]; at 50.0 µM 97% | [11]; [18] 98% | [11]; at 50.0 µM 91.1% | [15]; [18] 98% | [15]; at 50.0 µM 91.6%
inactive: [1]; at 1.2 µM -4% | [1]; at 3.7 µM -3% | [1]; at 11.0 µM -5% | [1]; at 33.0 µM -3% | [1]; at 100.0 µM 34% | [2]; at 1.2 µM 2% | [2]; at 3.7 µM 2% | [2]; at 11.0 µM 5% | [2]; at 33.0 µM 1% | [2]; at 100.0 µM 20% | [3]; at 1.2 µM 0% | [3]; at 3.7 µM -1% | [3]; at 11.0 µM 0% | [3]; at 33.0 µM 0% | [3]; at 100.0 µM 0% | [4]; at 1.2 µM -1% | [4]; at 3.7 µM -1% | [4]; at 11.0 µM -2% | [4]; at 33.0 µM -3% | [4]; at 100.0 µM 18% | [5]; at 1.2 µM 3% | [5]; at 3.7 µM 0% | [5]; [17] 17% | [5]; at 11.0 µM 10% | [5]; at 33.0 µM 1% | [5]; at 100.0 µM 36% | [6]; at 1.2 µM 2% | [6]; at 3.7 µM 2% | [6]; [17] 0% | [6]; at 11.0 µM 1% | [6]; at 33.0 µM 4% | [6]; at 100.0 µM 29% | [7]; at 1.2 µM -1% | [7]; at 3.7 µM 1% | [7]; at 11.0 µM -1% | [7]; at 33.0 µM -4% | [7]; at 100.0 µM 33% | [8]; [17] 16% | [9]; at 1.2 µM -3% | [9]; at 3.7 µM -2% | [9]; at 11.0 µM -6% | [9]; at 33.0 µM -5% | [9]; at 100.0 µM 12% | [10]; [17] 51% | [11]; at 1.2 µM -2% | [11]; at 3.7 µM 1% | [11]; [17] -12% | [11]; at 11.0 µM -34% | [11]; at 33.0 µM 16% | [11]; at 100.0 µM 24% | [12]; at 1.2 µM -2% | [12]; at 3.7 µM -4% | [12]; at 11.0 µM -3% | [12]; at 33.0 µM -3% | [12]; at 100.0 µM 31% | [13]; at 1.2 µM 5% | [13]; at 3.7 µM 3% | [13]; at 11.0 µM 3% | [13]; at 33.0 µM -24% | [13]; at 100.0 µM 31% | [14]; at 1.2 µM 2% | [14]; at 3.7 µM 4% | [14]; at 11.0 µM 5% | [14]; at 33.0 µM 2% | [14]; at 100.0 µM 48% | [15]; [17] 9% | [16]; at 1.2 µM 10% | [16]; at 3.7 µM 4% | [16]; at 11.0 µM -2% | [16]; at 33.0 µM 3% | [16]; at 100.0 µM 32%

Cc1cc(N(CCOS(C)(=O)=O)CCOS(C)(=O)=O)ccc1C=Nc1ccc(-c2nc(Cc3ccccc3)sc2C)cc1
inactive: [1]; at 1.2 µM 9% | [1]; at 3.7 µM 52% | [2]; at 1.2 µM -29% | [2]; at 3.7 µM -10% | [2]; at 11.0 µM 28% | [3]; at 1.2 µM 1% | [3]; at 3.7 µM -19% | [3]; at 11.0 µM 10% | [3]; at 33.0 µM 37% | [4]; at 1.2 µM -24% | [4]; at 3.7 µM 4% | [4]; at 11.0 µM 55% | [5]; at 1.2 µM 12% | [5]; at 3.7 µM 23% | [5]; [17] 44% and 1% | [5]; at 50.0 µM 52.9% | [6]; at 1.2 µM -26% | [6]; at 3.7 µM 4%
active: [1]; at 11.0 µM 84% | [1]; at 33.0 µM 92% | [1]; at 100.0 µM 96% | [2]; at 33.0 µM 90% | [2]; at 100.0 µM 98% | [3]; at 100.0 µM 92% | [4]; at 33.0 µM 90% | [4]; at 100.0 µM 98% | [5]; at 11.0 µM 71% | [5]; at 33.0 µM 93% | [5]; at 100.0 µM 97%
95% (active) and 49% (inactive): [5]; [18]
